± gives the standard deviation of the averaged measurements.

The values below come from the supplement of paper PMC6522484.

For assay [1], the system named is DLD1. In words: cell viability (CellTiter-Glo) relative to plate median (fraction of plate median); higher = more viable cells. The conditions noted are these: 10 µM, treatment time 24 h. The essentials:
(§1)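 Colorectal cancer cell lines stably transduced with lentiviral TCF/Wnt firefly luciferase reporters (7TFP or TCF4/Wnt) were seeded in 384-well plates. 24 h later they received kinase inhibitor library compounds at a final 10 µM for 24 h. Parallel plates were read for firefly luciferase or CellTiterGlo luminescence on a Tecan F500 reader. Each well's signal was normalised to the plate median (webcellHTS2, additive, no log transformation), and the mean of two independent replicates is reported.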

For assay [2], the system named is HCT116. The assay is described as above. Conditions: 10 µM; treatment time 24 h; reporter: TCF4/Wnt. A digest of the protocol: as §1
Assay [3] concerns SW480. The assay is described as above. Conditions: 10 µM; treatment time 24 h; reporter: 7TFP. The essentials:
as §1

Assay [4] deals with DLD1. In words: TCF/Wnt firefly luciferase reporter signal relative to plate median (fraction of plate median); higher = higher Wnt reporter signal. Conditions: 10 µM, treatment time 24 h. The essentials: as §1
In assay [5] the test system is HCT116. The description is as above. Conditions: 10 µM; treatment time 24 h; reporter: TCF4/Wnt. The essentials: as §1
Assay [6] deals with SW480. Described as above. The conditions noted are these: 10 µM; treatment time 24 h; reporter: 7TFP. The essentials: as §1

`C=CC(=O)N1CCC[C@@H](n2nc(-c3ccc(Oc4ccccc4)cc3)c3c(N)ncnc32)C1`: the cell viability with DLD1 [1] (reporter: 7TFP) amounted to 1.05 ± 0.077; in the assay with DLD1 [1] (reporter: TCF4/Wnt) it was 1.115 ± 0.0071; in the assay with HCT116 [2] it was 1.36 ± 0.085; in the assay with SW480 [3] it was 1.16 ± 0.064. The “TCF/Wnt firefly luciferase reporter signal” value in the assay with DLD1 [4] (reporter: 7TFP) amounted to 0.557 ± 0.17; in the assay on DLD1 [4] (reporter: TCF4/Wnt), 0.881 ± 0.35; in the assay with HCT116 [5], 1.33 ± 0.14; with SW480 [6], 1.11 ± 0.042.
`COCCOc1ccc2c(c1)ncn2-c1ccc2cccc(N3CCC(N)CC3)c2n1`: the cell viability with DLD1 [1] (reporter: 7TFP) was 0.954 ± 0.11; with DLD1 [1] (reporter: TCF4/Wnt) it was 1.14 ± 0.12; in the assay with HCT116 [2], 0.556 ± 0.16; in the assay with SW480 [3], 1.05 ± 0.082. In addition, the “TCF/Wnt firefly luciferase reporter signal” value with DLD1 [4] (reporter: 7TFP) amounted to 1.54 ± 0.16; with DLD1 [4] (reporter: TCF4/Wnt), 2.17 ± 0.41; in the assay with HCT116 [5] it was 0.422 ± 0.12; with SW480 [6] it was 1.71 ± 0.26.
For the molecule `CCS(=O)(=O)Nc1ccc2c(c1)/C(=C(/Nc1ccc(CN3CCCCC3)cc1)c1ccccc1)C(=O)N2` [Hesperadin], the cell viability with DLD1 [1] (reporter: 7TFP) was determined as 1.08 ± 0.13; in the assay on DLD1 [1] (reporter: TCF4/Wnt), 1.14 ± 0.085; in the assay on HCT116 [2] it was 0.556 ± 0.2; with SW480 [3], 0.873 ± 0.15. The “TCF/Wnt firefly luciferase reporter signal” value came out at 0.765 ± 0.36 in the assay on DLD1 [4] (reporter: 7TFP), 0.902 ± 0.11 with DLD1 [4] (reporter: TCF4/Wnt), 0.492 ± 0.031 with HCT116 [5] and 0.557 ± 0.16 in the assay on SW480 [6].
For `C[C@@H](Oc1cc(-n2cnc3ccc(CN4CCN(C)CC4)cc32)sc1C(N)=O)c1ccccc1C(F)(F)F`, the cell viability in the assay with DLD1 [1] (reporter: 7TFP) worked out at 0.905 ± 0.036; with DLD1 [1] (reporter: TCF4/Wnt), 0.934 ± 0.033; in the assay on HCT116 [2], 0.782 ± 0.0057; in the assay on SW480 [3] it was 1.05 ± 0.057. The “TCF/Wnt firefly luciferase reporter signal” value came to 0.726 ± 0.15 in the assay on DLD1 [4] (reporter: 7TFP), 0.565 ± 0.17 with DLD1 [4] (reporter: TCF4/Wnt), 0.335 ± 0.045 in the assay on HCT116 [5] and 0.941 ± 0.11 in the assay on SW480 [6].
As for `Nc1ccc(-c2ccc3ncc4ccc(=O)n(-c5cccc(C(F)(F)F)c5)c4c3c2)cn1` [Torin 2], the cell viability worked out at 0.949 ± 0.031 with DLD1 [1] (reporter: 7TFP), 0.9595 ± 0.005 in the assay with DLD1 [1] (reporter: TCF4/Wnt), 0.681 ± 0.085 in the assay on HCT116 [2] and 1.11 ± 0.064 with SW480 [3]. Moreover, the “TCF/Wnt firefly luciferase reporter signal” value in the assay on DLD1 [4] (reporter: 7TFP) is 0.355 ± 0.027; in the assay on DLD1 [4] (reporter: TCF4/Wnt) it was 0.523 ± 0.032; in the assay with HCT116 [5], 0.641 ± 0.073; in the assay with SW480 [6], 0.817 ± 0.0099.
For the molecule `O=C1NC(=O)C(c2ccccc2[N+](=O)[O-])=C1Nc1ccc(O)c(Cl)c1`, the cell viability in the assay on DLD1 [1] (reporter: 7TFP) was found to be 1.13 ± 0.2; in the assay on DLD1 [1] (reporter: TCF4/Wnt), 1.07 ± 0.035; with HCT116 [2] it was 1.06 ± 0.05; with SW480 [3], 0.859 ± 0.072. The “TCF/Wnt firefly luciferase reporter signal” value in the assay on DLD1 [4] (reporter: 7TFP) is 1.63 ± 0.24; in the assay with DLD1 [4] (reporter: TCF4/Wnt) it was 1.85 ± 0.45; in the assay on HCT116 [5], 2.56 ± 0.96; with SW480 [6], 1.07 ± 0.12.
For the molecule `Nc1cccc(-c2cc3c(Oc4cccc(O)c4)ncnc3[nH]2)c1`, the cell viability was 1.17 ± 0.085 in the assay with DLD1 [1] (reporter: 7TFP), 1.06 ± 0.078 in the assay on DLD1 [1] (reporter: TCF4/Wnt), 1.05 ± 0.028 with HCT116 [2] and 0.92 ± 0.018 with SW480 [3]. Moreover, the “TCF/Wnt firefly luciferase reporter signal” value in the assay on DLD1 [4] (reporter: 7TFP) stood at 0.961 ± 0.098; in the assay with DLD1 [4] (reporter: TCF4/Wnt) it was 1.01 ± 0.014; in the assay on HCT116 [5] it was 1.28 ± 0.085; in the assay with SW480 [6] it was 0.966 ± 0.04.
In the case of `COc1cc2nccc(Oc3ccc(NC(=O)NC4CC4)c(Cl)c3)c2cc1C(N)=O` [E7080 (Lenvatinib)], the cell viability in the assay with DLD1 [1] (reporter: 7TFP) was determined as 1.07 ± 0.085; with DLD1 [1] (reporter: TCF4/Wnt) it was 0.932 ± 0.069; in the assay with HCT116 [2], 1.06 ± 0.11; in the assay on SW480 [3] it was 0.966 ± 0.062. The “TCF/Wnt firefly luciferase reporter signal” value in the assay on DLD1 [4] (reporter: 7TFP) came out at 1.44 ± 0.078; in the assay with DLD1 [4] (reporter: TCF4/Wnt), 1.2 ± 0.05; with HCT116 [5], 1.31 ± 0.3; in the assay on SW480 [6], 0.927 ± 0.34.
Regarding `NC(=O)c1ccc(-c2nc(-c3ccccn3)c(-c3ccc4c(c3)OCO4)[nH]2)cc1`, the cell viability stood at 0.936 ± 0.16 in the assay with DLD1 [1] (reporter: 7TFP), 0.968 ± 0.014 in the assay with DLD1 [1] (reporter: TCF4/Wnt), 1.09 ± 0.035 in the assay on HCT116 [2] and 0.829 ± 0.037 with SW480 [3]. Besides, the “TCF/Wnt firefly luciferase reporter signal” value worked out at 0.99 ± 0.043 in the assay on DLD1 [4] (reporter: 7TFP), 1.2 ± 0.085 in the assay on DLD1 [4] (reporter: TCF4/Wnt), 1.21 ± 0.085 in the assay with HCT116 [5] and 0.944 ± 0.15 in the assay with SW480 [6].
`Cc1ccc(NC(=O)c2cccc(C(C)(C)C#N)c2)cc1Nc1ccc2ncn(C)c(=O)c2c1`: the cell viability worked out at 1.21 ± 0.05 in the assay with DLD1 [1] (reporter: 7TFP), 1.08 in the assay on DLD1 [1] (reporter: TCF4/Wnt), 0.955 ± 0.044 in the assay with HCT116 [2] and 1.18 ± 0.028 in the assay on SW480 [3]. Further, the “TCF/Wnt firefly luciferase reporter signal” value in the assay on DLD1 [4] (reporter: 7TFP) came out at 1.04 ± 0.33; with DLD1 [4] (reporter: TCF4/Wnt), 0.843 ± 0.048; with HCT116 [5] it was 1.2 ± 0.3; with SW480 [6] it was 1.43 ± 0.12.
For `OCCn1cc(-c2cnc3nnn(Cc4ccc5ncccc5c4)c3n2)cn1`, the cell viability in the assay with DLD1 [1] (reporter: 7TFP) was 1.16 ± 0.035; in the assay on DLD1 [1] (reporter: TCF4/Wnt), 1.01 ± 0.071; in the assay with HCT116 [2], 1.09 ± 0.028; in the assay on SW480 [3], 0.905 ± 0.029. The “TCF/Wnt firefly luciferase reporter signal” value in the assay on DLD1 [4] (reporter: 7TFP) was found to be 1.1 ± 0.11; in the assay with DLD1 [4] (reporter: TCF4/Wnt), 1.07 ± 0.13; in the assay on HCT116 [5], 1.25 ± 0.028; in the assay with SW480 [6], 1.05 ± 0.042.
